# High-throughput results deposited in PubChem BioAssay by National Center for Advancing Translational Sciences (NCATS).
# DT40 TDP1 CPT = qHTS for Inhibitors of human tyrosyl-DNA phosphodiesterase 1 (TDP1): qHTS in cells in presence of CPT; chicken DT40 Tdp1-/-;hTDP1 cells + 20 nM CPT, ATP luminescence, 48 h; Potency, µM (top dose mostly 46.2 µM), inactives show top-dose activity change, negative = growth inhibition, actives largely listed as inhibitors; actives 12% (n = 420,000); further: potency means the concentration at half of the fitted maximal effect; nearly all actives have a fitted effect of over 55% in size
#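 Chicken DT40 Tdp1-/- cells stably complemented with human TDP1 were seeded at 400 cells/well in medium containing 20 nM camptothecin, exposed to pin-transferred compounds, and grown at 37 °C for at least 48 hr. Viability was read as ATP luminescence.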
# Gal4-VP16 FLuc = VP16 counterscreen qHTS for inhibitors of ROR gamma transcriptional activity. Drosophila S2 Gal4-VP16 UAS-luciferase, luminescence, 20 h. Potency, µM (doses to about 53.6 µM), without a hit: top-dose activity, negative = inhibition, actives largely listed as inhibitors. actives 3.5% (n = 310,000);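 further: Gal4-VP16 expression switched on by copper sulfate through the metallothionein promoter; potency means the concentration at half of the fitted maximal effect; nearly all actives have a fitted effect of over 50% in size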
# IL1B secr inh = qHTS for Inhibitors of Inflammasome Signaling: IL-1-beta AlphaLISA Primary Screen; THP-1 LPS/ATP IL-1B secretion, AlphaLISA, 16 h; active compounds read low; activity change, % at 57.5 µM; actives 4.7% (n = 360,000); in the data active means activity change below about -50%; inconclusive means mostly about -30% to -49%
#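 Secreted IL-1B measured by AlphaLISA bead assay after 16 h compound exposure of THP-1 cells; compounds (final up to 57.5 uM) added 1 h before LPS (250 ng/mL) and ATP (1.25 mM) stimulation; lower signal means less secretion.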
# TDP1 cell noCPT = qHTS for Inhibitors of human tyrosyl-DNA phosphodiesterase 1 (TDP1): qHTS in cells in absence of CPT; actives 15% (n = 420,000); Potency, µM (top dose mostly 46.2 µM), inactives show at the highest dose activity change, negative = growth inhibition, hits mostly inhibitors; AID 686978, 2013; DT40 Tdp1-/- hTDP1 cells, no CPT, ATP luminescence, 48 h; further: potency means the concentration at half of the fitted maximal effect; nearly all actives have a fitted effect of over 55% in size
#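 Growth kinetics read by CellTiter-Glo luminescence after ≥48 hr at 37 °C. Cells: DT40 Tdp1-/- stably carrying human TDP1, 400 per well, compound exposure in the absence of CPT (DMSO vehicle).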
# RORg inh = qHTS for inhibitors of ROR gamma transcriptional activity | Nuclear receptor ROR-gamma (Mus musculus), P51450 | Drosophila S2 Gal4-RORgamma UAS-luciferase reporter, 20 h | actives 5.4% (n = 310,000) | Potency, µM (series often up to 53.6 µM), inactives show at the highest dose activity change, negative = inhibition, actives largely listed as inhibitors; further: potency means the concentration at half of the fitted maximal effect; nearly all actives have a fitted effect of over 60% in size
# Target sequence (P51450 whole entry, looked up, the tested form may be a part): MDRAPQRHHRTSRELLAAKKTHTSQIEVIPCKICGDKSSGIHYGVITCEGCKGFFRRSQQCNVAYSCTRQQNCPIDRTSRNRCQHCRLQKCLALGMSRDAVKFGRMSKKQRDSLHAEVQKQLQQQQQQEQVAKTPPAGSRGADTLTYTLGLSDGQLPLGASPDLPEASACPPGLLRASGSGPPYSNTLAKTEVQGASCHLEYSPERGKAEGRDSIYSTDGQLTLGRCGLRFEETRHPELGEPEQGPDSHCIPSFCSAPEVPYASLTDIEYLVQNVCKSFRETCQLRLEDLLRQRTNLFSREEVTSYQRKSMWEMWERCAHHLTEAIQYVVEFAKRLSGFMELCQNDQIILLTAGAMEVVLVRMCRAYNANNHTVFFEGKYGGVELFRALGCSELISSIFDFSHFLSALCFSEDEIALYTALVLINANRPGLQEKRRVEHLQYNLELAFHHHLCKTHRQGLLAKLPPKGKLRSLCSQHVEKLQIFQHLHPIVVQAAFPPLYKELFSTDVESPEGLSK
#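 Schneider cells (Drosophila), stable Gal4 DBD–ROR gamma + UAS-luc; 1 hr cmpd preincubation; Cu2+ induction 700 uM final; 20 hr ambient; luminescence.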
# LDHA inh = qHTS assay for inhibitors of human lactate dehydrogenase; AID 1347041, 2019; purified LDHA, NADH/diaphorase-resazurin fluorescence; active compounds read low; activity change, % (values are at about 110 or 230 µM); actives 0.15% (n = 480,000); in the data active means activity change below about -30%; inconclusive means mostly about -25% to -30%;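 further: plate controls were DMSO wells for no effect and wells without enzyme for full effect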
#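 Remaining NADH was detected by diaphorase (0.133 mg/mL) converting 37 µM resazurin to fluorescent resorufin, read at 0 and 20 minutes. The preceding 5-minute room-temperature reaction used 2 nM LDHA, 0.2 mM sodium pyruvate and 0.06 mM NADH at pH 7.4.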
# Active calls of the source: *; ? = inconclusive; . = no result shown; ! = a repeat was not active; [ ] = remark or other dose. An excerpt weighted towards active compounds, which were near 18% of everything screened. Unless noted, the call rests on the fitted dose curve; in most records, active means well fitted curve in the direction sought with a large enough effect; inconclusive means small, poorly fitted or top-dose-only effect, or another doubt; inactive means no such curve, though single readings can be large; an effect the other way counts as inactive or inconclusive. Unless noted, on the % scale 0 is the no-effect control and ±100 the full control effect.
SMILES,DT40 TDP1 CPT,Gal4-VP16 FLuc,IL1B secr inh,TDP1 cell noCPT,RORg inh,LDHA inh
COC(=O)C1=C(C)N(Cc2ccccc2)C(=NCCc2c[nH]c3ccccc23)N[C@H]1c1cccc(F)c1,5.17µM*,.,-50.4*,2.59µM*,.,1.7
CN1CCN(c2cnn(Cc3ccc(F)cc3)c(=O)c2Cl)CC1,.,.,.,.,.,-1.2
O=C(O)CCC(=O)c1ccc(Cl)s1,.,.,.,.,.,10.2
O=C(CN1CCOCC1)N/N=C/c1c(O)ccc2ccccc12,7.31µM*,1.41µM*,59.6,9.2µM*,?,4.6
CCC(CC)c1nc(C#N)c(NCc2ccccc2)o1,23.1µM*,-0.2%,0.8,20.6µM*,28.3%,1.2
COc1ccc(N)cc1OCCO,.,.,.,.,.,25.9
CC(=O)NCCc1ccc(C(=O)COC(=O)c2cc(C)ccc2O)s1,.,.,.,.,.,5.8
CCc1nc2ccccc2n2c(-c3ccc(C)cc3)c3c(=O)n(C)c(=O)n(C)c3c12,?,.,.,?,.,-3.4
CCOC(=O)c1cnc(-n2nc(C)cc2C)nc1NCCO,-12.1%,-4.6%,-3.7,-16.8%,?,11.8
Cc1ccc(OCCC(=O)OCC(=O)NC2CCCC(C)C2C)cc1 (stereo unspecified),-28.6%,.,0.0,7.2%,.,-0.2
CCN(C(=O)c1ccccc1F)c1nc(-c2ccc(OC)cc2)cs1,20.6µM*,-9.8%,0.0,20.6µM*,?,-1.6
CCC(c1ccc(O)c(O)c1)C(CC)c1ccc(O)c(O)c1 (stereo unspecified),2.91µM*,.,-98.8*,1.84µM*,.,24.9
CN1CCCC(n2nc(Cc3ccc(Cl)cc3)c3ccccc3c2=O)CC1 (stereo unspecified),13µM*,10.9%,?,20.6µM*,-3.1%,-7.7
O=S(=O)(c1cccs1)N1CCN(CC(O)COc2cc(Cl)ccc2Cl)CC1 (stereo unspecified),?,17.8µM*,-16.2,23.1µM*,-9.8%,6.6
O=C(N/N=C/c1cccc(F)c1)c1cc(-c2ccco2)nc2ccccc12,14.6µM*,12.7%,28.5,10.3µM*,-8.3%,0.9
CC1=C(c2ccc(C)c(C)c2)S(=O)(=O)N=C1N1CCC(C(=O)NCc2ccc(Cl)cc2)CC1,?,.,.,?,.,-4.6
O=C(COc1c(Br)cc(Br)c2cccnc12)Nc1ccccc1F,?,20µM*,15.3,18.4µM*,?,9.4
CCn1c(CCCOc2ccc(Cl)cc2C)n[nH]c1=S,.,.,.,.,.,-1.6
CC(C)=C1C2CCC1C1C(=O)N(NC(=O)COc3ccc(Cl)c(C)c3)C(=O)C21 (stereo unspecified),-18.8%,-1.7%,-67.8*,-11.9%,26.4%,-2.9
Cc1ccc(C)c(N2CCN(C(=O)CCC(=O)Nc3nnc(CC(C)C)s3)CC2)c1,?,-3.7%,11.6,-2.9%,0.3%,-2.3
C[C@H](OC(=O)c1[nH]cnc1C(=O)N1CCN(C(=O)OC(C)(C)C)CC1)c1ccccc1,?,.,38.5,25.9µM*,.,3.7
Cc1cc(=O)oc2cc(OCC(=O)Oc3ccc4ccccc4c3)ccc12,.,.,.,.,.,43.9
COc1ccc(NC(=O)c2ccc3ncsc3c2)c2ccccc12,2.7%,-6.8%,-2.5,-28.6%,36.8%,-4.2
CC(C)N1C(=O)C(O)(C2COC(C)(C)CC2=O)c2ccccc21 (stereo unspecified),5.8µM*,-7.0%,-2.9,7.31µM*,-9.2%,-1.2
CCN1C(=NCCOC)N[C@@H](c2cccc(F)c2)C(C(=O)OC)=C1C,-4.2%,2.2%,-10.2,-22.8%,-19.8%,-13.7
SMILES,DT40 TDP1 CPT,Gal4-VP16 FLuc,IL1B secr inh,TDP1 cell noCPT,RORg inh,LDHA inh
CC(Cc1cccc(C(F)(F)F)c1)NCCOC(=O)c1ccccc1 (stereo unspecified),?,-7.8%,-22.0,18.4µM*!,31.1%,-6.4
N#Cc1c(N)nc(SCC(=O)C23CC4CC(CC(C4)C2)C3)c(C#N)c1-c1ccc(Cl)cc1,?,5.4%,21.9,?,0.0%,-0.7
CCOc1ccc(CN(C)C(=O)Cn2nc(C(=O)O)c3ccccc3c2=O)cc1,.,.,.,.,.,0.5
Cc1ccc(CNc2ncnc3[nH]ncc23)o1,-1.0%,.,.,-7.1%,.,1.1
Cn1cc(CN2CCCCC2C(=O)Nc2ccc(-n3cccn3)cc2)cn1 (stereo unspecified),2.8%,5.7%,-22.8,8.2%,1.1%,-3.7
COc1cc(NC(=O)Cn2nc(C(F)(F)F)c3c2CCCC3)cc(OC)c1OC,23.1µM*,?,-11.8,10.3µM*,2.7%,2.0
CCOC(=O)NC1(Nc2cccc(Cl)c2)Oc2ccccc2O1,?,-13.9%,10.1,23.1µM*,-18.3%,29.7
Cc1c(Cl)cccc1NC(=O)c1cccc(NC(=O)N2CCSc3ncccc32)c1,?,.,.,?,.,-9.4
CC1Cc2ccccc2N1C(=O)Cn1c(=O)oc2cc(S(=O)(=O)NC3CCCC3)ccc21 (stereo unspecified),?,-4.9%,-52.4*,?,-8.3%,-10.6
COc1ccccc1Oc1c(C)oc2cc(OCC(=O)O)ccc2c1=O,.,.,.,.,.,-9.0
CCOC(=O)c1cnc2ccc(C(=O)OC)cc2c1Nc1cccc(C(=O)O)c1,20.3%,-0.1%,40.4,10.2%,-1.8%,-1.9
COC(=O)c1ccccc1S(=O)(=O)Oc1ccc(-c2ccc(C(=O)O)cc2)cc1,2.9%,20.4%,-99.2*,-2.1%,12.6%,-1.2
COc1cccc(NC(=O)CC2Nc3cc(C)c(C)cc3NC2=O)c1 (stereo unspecified),?,.,.,?,.,-11.1
COC(=O)C1=C(C)N(Cc2ccccc2)C(=NCCc2c[nH]c3ccccc23)N[C@H]1c1ccccc1,?,-10.7%,?,20.6µM*,?,-1.1
CCc1ccc(-c2csc(NC(=O)C3CC(=O)N(c4ccc5c(c4)OCCO5)C3)n2)cc1 (stereo unspecified),16.4µM*,-6.8%,1.3,16.4µM*,?,1.2
CCC(=O)Nc1cccc(C(=O)/C=C/c2ccc(F)cc2)c1,4.61µM*,?,-80.1*,2.59µM*,?,-1.6
CC(CNC(=O)c1ccc(Cn2c(SCc3ccccc3)nc3cccnc32)cc1)c1ccccc1 (stereo unspecified),?,.,.,20.6µM*,.,-1.3
COCCNC(=S)Nc1ccc(N2CCOCC2)c(S(=O)(=O)Nc2ccc(Cl)cc2)c1,?,.,-3.0,10.3µM*,.,-11.4
COC(=O)C1=C(C)N(C)C(=S)NC1c1ccc(OC)cc1OC (stereo unspecified),-11.8%,?,-3.0,-15.3%,15.8µM*,-8.2
O=C(O)COc1cccc2[nH]ccc12,.,.,.,.,.,18.4
COc1cc(NC(=O)CCS(=O)(=O)c2nc(-c3cccs3)cc(C(F)(F)F)n2)cc(OC)c1OC,4.11µM*,.,.,6.51µM*,.,2.7
CN1CCN(c2ccc([N+](=O)[O-])cc2C(=O)c2ccc(Br)cc2)CC1,2.31µM*,3.1%,-3.0,5.17µM*,2.4%,-1.5
